S2 tox: cell viability loss in ATXN counter-screen. S2 cells (HEK-293 line with an ATXN2-luciferase reporter) viability, CellTiter-Fluor protease fluorescence, 24 h. Potency, µM (series often up to 56.7 µM), most hits filed as cytotoxic. 0.49% of 400,000 active. AID 651635; also: nearly all actives have a fitted effect of over 40% in size
KB-V1 MDR tox: kills drug-selected multidrug resistant KB-V1 cells; KB-V1 MDR cells viability, CellTiter-Glo, 72 h; 3.4% of 400,000 active; Potency, µM (series often up to 46.1 µM), most hits filed as cytotoxic; also: % is scaled to controls: 0 for no effect and ±100 for the full control effect; nearly all actives have a fitted effect of over 60% in size
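Following 72 h at 37 degrees C with compound, KB-V1 cell viability was read by CellTiter-Glo luminescence, medium being phenol-red-free DMEM plus 10% FBS; concentration-response parameters came from normalized, curve-fitted qHTS data.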
HT1080NT lethal: kills 2HG-producing HT-1080-NT fibrosarcoma cells. HT-1080-NT fibrosarcoma viability, CellTiter-Glo ATP luminescence, 48 h. Potency, µM (titrated, usually from 46.1 µM), without a hit: at the highest dose activity, negative = less viability, actives largely listed as cytotoxic. 1.6% of 360,000 active;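 also: NT is the 2HG producing partner of a matched IDH1 knockdown line; 0% = DMSO-treated cells and -100% = media-only wells without cells; nearly all actives have a fitted effect of over 55% in size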
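A 48-hour cytotoxicity screen used HT-1080-NT cells plated 2 hours before compound delivery. ATP-based CellTiter-Glo luminescence measured viability, normalized to DMSO and no-cell controls.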
ATXN2 expr inh: ATXN2 expression inhibition | HEK-293 ATXN2-luciferase reporter, luminescence, 24 h | Potency, µM (titrated, usually from 57 µM), without a hit: top-dose activity change, negative = inhibition, hits mostly inhibitors | 0.72% of 360,000 active | AID 1745845; also: % is scaled to controls: 0 for no effect and ±100 for the full control effect; nearly all actives have a fitted effect of over 55% in size
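qHTS (up to 57 uM final) was run with 24 h compound exposure of reporter cells at 37 °C. Each well was multiplexed: SteadyGlo luminescence measured ATXN2-luciferase expression after a fluorogenic Gly-Phe-AFC viability readout (25 uM final).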
HT1080 IDH1KD tx: kills HT-1080 cells with IDH1 knockdown | Potency, µM (highest dose often 46.1 µM), without a hit: at the top dose activity, negative = toxicity, hits mostly cytotoxic | AID 686971 | HT-1080 IDH1 knockdown viability, ATP luminescence, 48 h | 2% of 360,000 active;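 also: 0% = DMSO wells and -100% = cell-free medium wells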
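Assay cells: HT-1080 with IDH1 knockdown, 750 per well, RPMI/5% FBS. Exposure: 48 h at 37 °C following 2 h pre-incubation. Read: CellTiter-Glo luminescence; fitted concentration-response, curve class assigned.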
KB-3-1 cytotox: KB-3-1 parental cell cytotoxicity. KB-3-1 viability, CellTiter-Glo ATP luminescence, 72 h. Potency, µM (titrated, usually from 46.1 µM), actives largely listed as cytotoxic. 1.4% of 400,000 active; also: % is scaled to controls: 0 for no effect and ±100 for the full control effect; nearly all actives have a fitted effect of over 60% in size
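Here the drug-naive KB-3-1 line serves as comparator for MDR sub-line selectivity; cells received compound titrations, 72 h at 37 °C, then CellTiter-Glo readout.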
* = called active by the depositor; i = inactive; ? = inconclusive; nt = no result given; ! = a repeat was not active; [ ] = another dose, or the depositor's remark. Most compounds without a hit are left out; they make up all but 6.2% or so of the library. Calls follow the shape of the dose curve; as a rule, active = well fitted curve in the direction sought with a large enough effect; inconclusive = small, poorly fitted or top-dose-only effect, or another doubt; inactive = no such curve, though single readings can be large; an effect the other way counts as inactive or inconclusive. Potency is read from the fitted curve at half-maximal effect.

SMILES	S2 tox	KB-V1 MDR tox	HT1080NT lethal	ATXN2 expr inh	HT1080 IDH1KD tx	KB-3-1 cytotox
Cc1cc2c(c(-c3cnccn3)c1)OC(CNC(=O)c1cc(Cl)ccc1F)C2 (stereo not given)	i	nt	nt	nt	nt	nt
CCOc1ccc(-n2cnc3sc4c(c3c2=O)CCCC4)cc1	i	i	4%	43%	-2%	i
Cc1cc(C(=O)Cn2nc(C(=O)O)c3ccccc3c2=O)c(C)n1-c1ccccc1	i	16µM*	5%	32%	-7%	i
CCOC(=O)N1CCC(N(C(=O)Nc2ccccc2)C(C)CC)CC1 (stereo not given)	i	15µM*	0%	-5%	3%	i
CCc1ccc2nc(Nc3nc(COC)cc(=O)[nH]3)nc(C)c2c1	i	21µM*	4%	4%	17%	i
CCOc1ccc(S(=O)(=O)Nc2cccc(-c3ccc(OCC)nn3)c2)cc1	?	i	nt	0%	nt	i
Cc1c(C)c2c(c(C)c1OC(=O)CCC(=O)OCCO)CC[C@@](C)(CCC[C@H](C)CCC[C@H](C)CCCC(C)C)O2	?	nt	nt	-12%	nt	nt
Cc1ccc(NC(=O)c2cccc(S(=O)(=O)N3CCN(c4ccc(F)cc4)CC3)c2)nc1	i	?	?	-19%	?	16µM*
COc1ccccc1CCNc1ncnc2sc(C(=O)N3CCCCC3)c(C)c12	i	nt	nt	nt	nt	nt
Fc1ccc(NC(=S)NC2CCN(Cc3ccccc3)CC2)cc1	i	i	-3%	nt	-1%	i
CC1=C(C(=O)N2CCCCCC2)CC(CC(=O)NCCCCc2ccccc2)C(=O)N1CCC1=CCCCC1 (stereo not given)	nt	16µM*	?	?	?	?
CCN(CC)C(=O)n1cnc(-c2ccccc2)c1-c1ccccc1	i	21µM*	12%	7%	11%	i
CCOc1ccc(N2CC(C(=O)Nc3ccc4c(c3)OCCO4)CC2=O)cc1 (stereo not given)	i	i	-5%	3%	1%	5.2µM*
Cc1nc2c(-c3ccccc3)c(C)nn2c(C)c1CCC(=O)NCc1ccc(Cl)cc1	i	i	nt	12%	nt	i
CC(C)N1CC(O)=C(c2nc3ccccc3c(=O)[nH]2)C1=N	i	i	17%	-12%	-1%	?
O=C(Nc1ccc(N2CCOCC2)c(Cl)c1)c1c(F)c(F)c(F)c(F)c1F	i	i	-20%	13µM*	-11%	i
CCCC(CCC)(C(=O)OCC)C(=O)OCC	i	nt	nt	-8%	nt	nt
COCCCNC(=O)c1c(NC(=O)c2cc(=O)c3ccccc3o2)sc2c1CCCC2	i	i	nt	33%	nt	i
CCN1CCN(Cc2ccc(NC(=O)c3ccc(C)c(NC(=O)c4cccc5[nH]ccc45)c3)cc2C(F)(F)F)CC1	nt	?	?	?	?	16µM*!
CCOC(=O)Cn1c(=O)n(C2CCCCC2)c2nc(-c3ccc(OCC)cc3)nc(C(N)=O)c21	i	?	nt	8%	nt	18µM*
N#C/C(=C\c1ccccc1[N+](=O)[O-])C(=O)NCc1ccccc1	i	i	-22%	4%	-16%	i
CCC(=O)Oc1c(C(=O)CC)cc2c(C)cc(=O)oc2c1C	nt	16µM*	-5%	11%	-6%	i
CC(=O)c1ccc(NC(=O)CN(C)S(=O)(=O)c2cc3c(cc2C)NC(=O)CO3)cc1	?	i	nt	4%	nt	i
COc1ccc(Cn2c(-c3ccc(C)cc3)c[n+]3ccccc23)cc1	?	i	4.1µM*	17µM*	1.2µM*	3.3µM*
O=C(NCC(c1cccnc1)N1CCN(c2ccccc2)CC1)C1CCCCC1 (stereo not given)	i	21µM*	0%	-1%	-3%	i
SMILES	S2 tox	KB-V1 MDR tox	HT1080NT lethal	ATXN2 expr inh	HT1080 IDH1KD tx	KB-3-1 cytotox
c1ccc2c(-c3nc4ccccc4[nH]3)cccc2c1	?	4.6µM*	?	nt	18µM*	21µM*
O=c1oc2ccccc2c(Nc2cc3ccccc3cc2O)c1[N+](=O)[O-]	?	?	?	-27%	?	15µM*
COc1ccc(CNC(=O)Cn2ccc3cc(S(=O)(=O)N4CCCCCC4)ccc32)c(OC)c1	?	i	nt	?	nt	i
O=c1c2c(nc3c(-c4ccccc4)c[nH]n13)CCC2	i	?	11µM*	-20%	?	?
Cc1ccn2c(NC3CCCCC3)c(-c3ccc(SC4CCCCC4)cc3)nc2c1	i	18µM*	9%	20%	2%	?
C[C@]12c3[nH]c4ccc(Cl)cc4c3CCN1C(=O)[C@@H](CC(=O)NCC13CC4CC(CC(C4)C1)C3)C[C@@H]2C(=O)N1CCOCC1	?	?	23µM*	?	?	?
CCOC(=O)CN1C(=O)C(Sc2n[nH]c(-c3cccc(C)c3)n2)CCc2ccccc21 (stereo not given)	i	21µM*	?	1%	?	i
CCC(C)c1ccc(NC(=O)c2cccnc2)cc1 (stereo not given)	i	21µM*	-6%	49%	?	i
CCOc1ccc(C=NNC(=O)c2cccc3ccccc23)cc1OCC	i	23µM*	-1%	10%	15%	i
COc1ccc(NC2=C(C(C)=O)C(c3ccccc3)C(C(C)=O)C(C)(O)C2)cc1 (stereo not given)	i	i	-23%	-1%	-18%	?
CCN(CC)S(=O)(=O)c1cccc(-c2nnc(SCCCC(=O)c3ccccc3)o2)c1	nt	?	3%	nt	-10%	i
O=C(c1ccco1)N(Cc1cc2cc3c(cc2nc1N1CCOCC1)CCC3)CC1CCCO1 (stereo not given)	i	nt	nt	nt	nt	nt
CCOC(=O)c1c(C)oc2nc(C)nc(N3CCN(c4ccccc4F)CC3)c12	i	i	nt	-9%	nt	i
Cc1ccc(-c2noc(C3CCCN(C(=O)c4cccc(F)c4)C3)n2)cc1 (stereo not given)	?	i	-11%	nt	-8%	i
O=C(CC1Nc2ccccc2NC1=O)NC1CCCCC1 (stereo not given)	i	?	-2%	-2%	8%	i
COc1ccc(C(=O)NC(=S)NCc2ccccc2)cc1	i	?	0%	19%	9%	i
CCOC(=O)c1c(C)[nH]c(C(=O)OCC(=O)Nc2cccnc2Cl)c1C	i	?	4%	4%	3%	i
CCc1ccc2oc(C(=O)NCc3ccccc3)cc(=O)c2c1	i	i	nt	-14%	nt	i
